BAZ2B inh: qHTS Assay for Inhibitors of BAZ2B; AlphaScreen BAZ2B-H3K14Ac peptide displacement; Potency, µM (top dose mostly 114 µM), most hits filed as inhibitors; hit rate 4.4% among 360,000; Bromodomain adjacent to zinc finger domain protein 2B (Homo sapiens), Q9UIF8; note: nearly all actives have a fitted effect of over 60% in size
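AlphaScreen luminescence quantifies BAZ2B engagement of H3K14Ac peptide; the protein and biotinylated peptide are both at 50 nM final, buffer PBS pH 7.4 with 0.01% Tween-20, all steps at room temperature.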
HP1b chromo inh: HTS for Inhibitors of HP1-beta Chromodomain Interactions with Methylated Histone Tails | Potency, µM (doses to about 114 µM), usual class: inhibitors | Chromobox protein homolog 1 (Homo sapiens), P83916 | hit rate 0.56% among 390,000 | AlphaScreen HP1-beta / biotin-H3K9me3 peptide binding; note: nearly all actives have a fitted effect of over 70% in size
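Compound inhibition of the preformed complex between 50 nM HP1-beta and 50 nM biotinylated H3K9me3 peptide was read by AlphaScreen. Buffer was PBS pH 7.4 with 0.01% Tween-20. Incubations ran 30 min at room temperature, with 10 ug/mL donor/acceptor beads.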
L3MBTL1 block: qHTS Assay for the Inhibitors of L3MBTL1; AlphaScreen L3MBTL1–H3K9me1 peptide binding; Potency, µM (doses to about 57.1 µM), actives largely listed as inhibitors; hit rate 0.66% among 230,000; AID 485360, 2010; note: nearly all actives have a fitted effect of over 60% in size
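L3MBTL1 (50 nM) pre-complexed 30 min with biotinylated H3(1-15)K9me1 peptide (75 nM), then compounds added for 30 min at room temperature; AlphaScreen streptavidin donor/nickel chelate acceptor beads (10 ug/mL final) read after 30 min dark incubation.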
JMJD2A Tudor: qHTS Assay for Inhibitors of JMJD2A-Tudor Domain; Potency, µM (doses to about 114 µM), actives largely listed as inhibitors; Lysine-specific demethylase 4A (Homo sapiens), O75164; AlphaScreen JMJD2A-Tudor / H3K4me3 peptide binding; hit rate 4.4% among 390,000; AID 504339, 2011; note: nearly all actives have a fitted effect of over 50% in size
Sfp PPTase inh: qHTS Assay for Inhibitors of Bacillus subtilis Sfp phosphopantetheinyl transferase (PPTase). 4'-phosphopantetheinyl transferase ffp (Bacillus subtilis), Q9F4F7. Biochemical Sfp PPTase activity, qHTS. Potency, µM, usual class: inhibitors. hit rate 3.5% among 310,000;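 note: the enzyme is Sfp with the accession as filed and its product quenches rhodamine fluorescence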
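Fluorescence-quenching assay with 15 nM Sfp, 5 uM rhodamine-CoA and 12.5 uM BHQ-2-labelled ybbR peptide in pH 7.6 Hepes/MgCl2 buffer. Enzyme was pre-incubated with compound for 15 min at room temperature. Rate was taken from the 30-min fluorescence change (525/598 nm).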
G9a inh: qHTS Assay for Inhibitors of Histone Lysine Methyltransferase G9a; G9a H3K9 monomethylation, AlphaScreen, 2 h; hit rate 8.8% among 350,000; Potency, µM (titrated, usually from 102 µM), usual class: inhibitors; AID 504332, 2011; note: nearly all actives have a fitted effect of over 75% in size
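Step 1: enzyme (final 20 nM) with compound, 15 min RT. Step 2: substrate peptide 500 nM and SAM 20 uM, 2 h RT. Step 3: anti-H3K9me1 antibody and AlphaScreen beads, 10 min, then plate read.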
Numbers stand for hits; – = inactive; ? = inconclusive; · = no result given; ! = not active in a repeat; [ ] = dose if it differs, or a comment. Compounds with a hit are over-represented: about 12% of the library has one in this group of screens. Calls come from the whole dose curve; as a rule, active = well fitted curve in the direction sought with a large enough effect; inconclusive = small, poorly fitted or top-dose-only effect, or another doubt; inactive = no such curve, though single readings can be large; an effect the other way counts as inactive or inconclusive.

SMILES	BAZ2B inh	HP1b chromo inh	L3MBTL1 block	JMJD2A Tudor	Sfp PPTase inh	G9a inh
COc1ccc(NC(=S)NCCN2CCOCC2)c(OC)c1	·	–	·	–	·	·
Cc1ccc(N=C2CSC(=O)N2)cc1	–	–	–	–	–	–
NC(=O)CC[C@@H]1NC(=O)[C@@H]2CCCN2C(=O)c2cc([N+](=O)[O-])cc(I)c2NCCC[C@@H](C(N)=O)NC1=O	–	–	–	–	–	44.7µM
CN(/C=C/c1c([N+](=O)[O-])c(=O)n(C)c(=O)n1C)c1ccccc1	–	–	–	–	–	–
COC(=O)COc1cccc(NC(=O)C(c2ccccc2)c2ccccc2)c1	–	–	–	–	–	·
Cc1ccc(/C=C2\SC(=S)N(CCCC(=O)N3CCOCC3)C2=O)cc1	11.2µM	?	·	20µM	–	·
CNc1nc(-c2ccc3c(c2)CCN3C(=O)CC(C)(C)C)c(C)s1	–	–	–	–	–	–
COc1ccc(C(=O)NCC(=O)OCC(=O)NCc2ccc3c(c2)OCO3)cc1	·	–	–	–	·	·
Cc1ccccc1OCCC(=O)OCC(=O)NC1CCCCC1	–	–	–	–	·	–
O=C(/C=C/c1ccccc1)N1CCOCC1	–	–	·	–	–	–[12.7 µM]
O=C(O)c1cc(S(=O)(=O)N2CCN(S(=O)(=O)c3ccc4ccccc4c3)CC2)ccc1Br	·	–	?	–	·	·
O=C(O)c1cccc(N/N=C/C2=C(Cl)c3cc(Cl)ccc3SC2)c1	50µM	–	·	56µM	–	50µM
CCN1C/C(=C/c2ccc(OC)c(O)c2)C(=O)/C(=C/c2ccc(OC)c(O)c2)C1	·	–	–	–	–	?
COc1ccc(NC(=O)COC(=O)CCC(=O)c2cccs2)cc1OC	–	–	–	–	·	?
Fc1ccccc1/C=N/n1cnnc1	–	–	–	–	–	–
O=C(Cc1ccc(NC(=O)N2CCCCc3ccccc32)cc1)Nc1ccccc1Br	–	–	·	–	·	–
Cc1ccc(S(=O)(=O)N2CCN(c3cc4c(cc3[N+](=O)[O-])n(C)c(=O)n4C)CC2)cc1	?	–	–	–	–	?
C(=N/Nc1nccs1)/c1cccnc1	·	–	·	–	50µM	–
Fc1ccc(-c2c[nH]c(=S)n2Cc2ccccc2)cc1	–	–	–	?	?	1.1µM
O=C(CN1CCN(CC(=O)Nc2ccccc2C(F)(F)F)CC1)Nc1ccccc1F	–	–	–	–	–	31.6µM
CNC(=O)c1ccc(NC(=O)CN2c3cccc4cccc(c34)S2(=O)=O)cc1	–	–	–	–	·	45µM
CCS(=O)(=O)c1ccccc1C(=O)NC1CCCc2ccccc21 (stereo not given)	–	–	·	–	–	40µM
CCOc1ccc(C2C=C(c3cccc(OC)c3)Nc3nnnn32)cc1 (stereo not given)	–	–	·	–	·	–
COc1ccccc1OCC(=O)NNC(=O)CSC(=S)N1CCCC1	–	–	–	–	·	–[12.7 µM]
Cc1nc2ccn(Cc3ccco3)c(=O)c2cc1C(=O)NCc1ccc(Cl)cc1	–	–	·	–	·	–
SMILES	BAZ2B inh	HP1b chromo inh	L3MBTL1 block	JMJD2A Tudor	Sfp PPTase inh	G9a inh
C#CCOCCOCCOCCNc1nc(N2CCN(C(=O)CCCCCCCCCCNC(=O)[C@H](CCCCN)n3cc(CCO)nn3)CC2)nc(N2CCN(C(=O)CCCCCCCCCCNC(=O)[C@@H]([C@H](C)O)n3cc(C)nn3)CC2)n1	50µM	–	–	79µM	·	–[2.33 µM]
COc1ccc(Cn2c(=S)[nH]c3cc(OC)c(OC)cc3c2=O)cc1	–	–	–	–	–	–
Cc1cc(C)cc(NC(=O)CSc2n[nH]c(-c3cccnc3)n2)c1	–	–	·	–	–	–
CSc1ccc(S(=O)(=O)N2CC(=O)Nc3ccccc32)cc1	–	–	·	–	–	–
O=C(NCc1ccc(F)cc1)c1cccc(N2CCCS2(=O)=O)c1	–	–	·	–	·	–
COc1ccc(N2CCN(CCCNC(=O)c3ccc(CS(=O)(=O)c4ccc(Cl)cc4)o3)CC2)cc1	28µM	–	·	–	–	50µM
COC(=O)C(C)Sc1n[nH]c(=S)s1 (stereo not given)	?	?	·	39.8µM	50.1µM	6.31µM
O=C(NCCc1ccccc1)C(=O)NCC1OCCN1S(=O)(=O)c1ccccc1 (stereo not given)	–	–	·	–	–	–
c1ccc(OCc2nn3c(-c4cccnc4)nnc3s2)cc1	–	–	–	–	–	–[12.7 µM]
CCCCCc1cc(=O)oc2c(C(CCN3CCCC(C)C3)c3ccc4c(c3)OCO4)c(OC)cc(OC)c12 (stereo not given)	31.6µM	–	·	?	–	?
Cc1cc(O)c(/C=N/c2ccccn2)c(=O)o1	?	–	?	79µM	?	14µM
COc1cc(S(=O)(=O)NCc2ccncc2)c(OC)cc1C	–	–	·	–	–	–
O=C(CNCc1ccco1)Nc1ccc(Oc2ccccc2)cc1	50µM	–	·	18µM	?	14µM
COc1ccc(C(=O)N/C(=C\c2ccc([N+](=O)[O-])cc2)C(=O)NC(CCSC)C(=O)O)cc1 (stereo not given)	–	–	·	–	–	50µM
Clc1ccc(-c2csc(N/N=C/c3ccco3)n2)cc1	35µM	–	?	?	?	·
CN1CCN(C(=O)CSc2nc(-c3cccs3)ccc2C#N)CC1	–	–	–	?	?	40µM
COc1cccc(C(CCc2cc(OC)c(OC)c(OC)c2)NC(C)=O)c1 (stereo not given)	·	–	·	?	·	·
COc1ccc(-c2n[nH]c(=S)n2N)c(OC)c1	·	?	–	7.1µM	35µM	6.3µM
Cc1cccc(C(=O)NC(NC(=S)Nc2ccc(S(N)(=O)=O)cc2)C(Cl)(Cl)Cl)c1 (stereo not given)	?	–	–	–	–	?
CSC1=C(C#N)C2(CCCCC2)C(C(=O)Nc2ccccc2)=C(C)N1	·	–	·	–	·	·
COc1cc(NC(=O)c2cc3ccccc3cc2O)c(OC)cc1Cl	–	–	·	–	–	–[12.7 µM]
O=c1c(CCc2ccccc2)nc2cnc(N3CCNCC3)nc2n1-c1ccccc1	·	·	·	·	–	–[0.501 µM]
O=c1cc(-c2ccc(O)c(O)c2)oc2cc(O)c([C@@H]3O[C@H](CO)[C@@H](O)[C@H](O)[C@H]3O)c(O)c12	·	–	?	31.6µM!	?	·
CC1(C)N=C(SCc2ccc(F)cc2)c2ccccc2N1	–	–	·	–	·	–
CCc1nc(Nc2cccc(OC)c2)c2oc3ccccc3c2n1	–	–	·	–	?	–
COc1ccc(NC(=O)c2ccc3ccccc3n2)cc1S(=O)(=O)N1CCCCC1	?	–	–	–	–	?
CCCCNc1nc(CC(C)=O)ns1	–	–	·	–	–	–
